This is part of a sample that, as a whole, favours compounds with a hit. Of some 83,000 tested, about 20% had one in any assay.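 Note: values are percent growth. 100 is the growth of untreated cells, values between 100 and 0 indicate rising inhibition; between -100 and 0 indicates cell death.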 A number with no mark means an inactive call. Activity calls are given as the source filed them. The calls were made as follows: active = growth percent below 10; inactive = the rest.

The assay concerns HL-60(TB) leukemia. The assay can be described thus: NCI-60 one-dose screen, 48 h (100 = growth as untreated, 0 = no growth, -100 = all killed). As to conditions: 10 µM unless noted.
Take `CC(C)(C)CC(C)(C)Cc1ccc(OCCOCC[N+](C)(C)Cc2ccccc2)cc1`: the growth is -52.6% (active). As to `COc1cc2c(-c3nc4cc(Cl)c(F)cc4s3)cc(=O)oc2c(C)c1OC`, the growth was -56.2% (active). Turning to `Cc1cc(=O)n(-c2ccc(F)cc2)[nH]1`, the growth was 101%.

For `Cc1nc2sc(C(=O)Nc3cccc(Cl)c3)c(N)c2cc1C(O)c1ccccc1` (stereo not given), the growth is -40.9% (active). Take `O=c1c2cc(Br)cc(Br)c2nc(-c2ccc(Cl)cc2)n1/N=C/c1cccc(F)c1`: the growth was 71%.

As to `Cc1ccc2c(c1)C(=O)c1c-2c(OCCCN(C)C)nc2ccccc12`, the growth is 35%. As for `CNC1=C([N+](=O)[O-])C(c2ccc(OC)cc2)C(C#N)=C(c2ccc[nH]2)O1` (stereo not given), the growth is 93.9%. In the case of `CC(=O)C1CCC2C3CC(C)=C4CC(O)CCC4(C)C3CCC12C` (stereo not given), the growth was 98.7%. Take `Brc1ccc2[nH]cc(-c3cncn3CCc3ccccc3)c2c1`: the growth is 39.3%. Turning to `COC(=O)c1c(-c2ccccc2)csc1NC(=O)c1c(-c2ccccc2)noc1C`, the growth was 28.3%. Turning to `CC(C)CCNCC(O)Cn1c2ccccc2c2ccccc21` (stereo not given), the growth is -14.8% (active). For the compound `CCCCCCCCCCCCCC1=NCCN1CCO`, the growth is 2.28% (active). The figure for `CC(C)(C)c1cc(C(C)(C)c2ccccc2)cc(Cc2cc(C(C)(C)c3ccccc3)cc(C(C)(C)C)c2O)c1O` is 112%; for `COC1CC(OC(=O)c2ccc([N+](=O)[O-])cc2)C(COC(=O)c2ccc([N+](=O)[O-])cc2)O1` (stereo not given) it is 97%. The figure for `COc1cc2oc(-c3cccc(C(=O)Nc4ccccc4)c3)cc(=O)c2c(O)c1OC` is 92.7%; for `CN1CCN(Cc2ccc(NC(=O)c3cncc(C#Cc4cnc5cccnn45)c3)cc2C(F)(F)F)CC1` it is -37.9% (active); for `CCCCNP1(NCCCC)=NP(NCCCC)(NCCCC)=NP(NCCCC)(NCCCC)=NP(NCCCC)(NCCCC)=N1` it is -59.3% (active).

For `O=Nc1c(-c2c(O)[nH]c3cc(Br)ccc23)[nH]c2ccccc12`, the growth was -51.3% (active). For `CN(C)CCCNc1c2ccccc2nc2ccccc12`, the growth is 72.8%.

For the compound `CN1C(=O)/C(=C/c2ccc(C(=O)Nc3ncc(Cc4cccc(Cl)c4)s3)cc2)SC1=S`, the growth was 88.2%. Regarding `Cc1ccc(NC(=O)c2sc3nc(C)c(Br)c(C)c3c2N)cc1`, the growth was 95.2%. Consider `NC1=NN(O)C2=CC([N+](=O)[O-])C=CC2=N1` (stereo not given), for which the growth was 103%. For the compound `Cc1ccc(/C=C2\CNC/C(=C\c3ccc(C)cc3)C2=O)cc1`, the growth is -29.1% (active). The figure for `COc1cc(-c2csc(NC(=O)c3cc(F)cc(C(F)(F)F)c3)n2)cc(OC)c1OC` is 14%; for `O=C(NC(Cc1nnc2n(Cc3ccccc3)c(=O)c3c4c(sc3n12)CCCC4)c1ccc(Cl)cc1)c1ccccc1` (stereo not given) it is 78.5%; for `CCCCN(CCCC)CCC(C)(O)c1cc2ccccc2c2ccccc12` (stereo not given) it is 83.7%. Regarding `COC(=O)c1cncc(C(=O)Nc2ccc(-n3cnc4ccccc43)cc2)c1`, the growth is 93.7%. Consider `CCOC(=O)C1=C(C)NC(=O)NC1c1c(Cl)n(CCCl)c2ccccc12` (stereo not given), for which the growth is 117%. The figure for `Cc1ncc(C(=O)Nc2ccc(CN3CCN(C)CC3)c(C(F)(F)F)c2)cc1C#Cc1c(N)ncc2ccc(F)cc12` is 9.43% (active).

As for `COc1cc(OC)c2sc(-c3ccc(-n4cncc4-c4cc(OC)c(OC)c(OC)c4)cc3)nc2c1`, the growth was 30.3%.

On to `CC(C)CCOc1ccc(-c2n[nH]c(C(F)(F)F)c2-c2cncc(C#N)c2)c(O)c1`, for which the growth was 3.64% (active). `O=C(c1ccccc1)N(C(=S)NCCc1ccc(Cl)cc1)c1ccc(Cl)cc1`: the growth is 23%.

Consider `Cc1ccc(-c2nc(/C=N/Nc3cc(C)nc4ccc(Cl)cc34)c(C)o2)cc1`, for which the growth is -19.6% (active).

Regarding `C[C@]12CCC3c4ccc(O)cc4C[C@@H](CCCCCCCCCS(=O)CCCC(F)(F)C(F)(F)F)C3C1CC[C@@H]2O` (stereo not given in full), the growth is 73.3%. `c1ccc(-c2nc(Nc3nccnn3)c3ccccc3n2)cc1`: the growth was 99.4%. The same measure for `O=C(Nc1ccccc1)Oc1cccc2cccnc12`: 57.3%; for `CCOc1ccc(N2C(N)=NC(N)=NC2(C)C)cc1`: 16.4%.

Take `C=C[C@@]1(C)CC(=O)[C@@H](C(C)(C)c2cn(C)c3ccc(Br)cc23)C[C@@H]1O[Si](C)(C)C(C)(C)C`: the growth is 106%. As for `CCCCCSc1ccc2nc(NC(=O)OCC)sc2c1`, the growth was 4.55% (active). For the compound `CC(CN1CCN(CC(C)Nc2ccnc3cc(Cl)ccc23)CC1)Nc1ccnc2cc(Cl)ccc12` (stereo not given), the growth is 19.8%.

The values are drawn from PubChem BioAssay (NCI).
